From PubChem BioAssay (EPA / NIEHS)
Activity calls are given as the source filed them. How the source made its calls: active means hit-call score of the fitted dose curve at least 0.9, where 1 is the maximum; inactive means score below 0.9.

How the values were obtained:
Settings in all cases: mRNA level, 48 h; actives raise or lower the signal
[1] = read-out: Glutamate-cysteine ligase regulatory (GCLM), GCLM (gene 2730); test: LTEA_HepaRG_GCLM: Life Technologies and Expression Analysis (LTEA) Assay for Glutamate-cysteine ligase regulatory (GCLM) using HepaRG (AID 2283500)
Method in brief: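 Differentiated HepaRG cells exposed 48 h in serum-free induction medium to eight half-log concentrations up to 100 uM (0.5% DMSO). GCLM mRNA by TaqMan qRT-PCR, normalized to ACTB, GAPDH and POLR2A; bidirectional fit versus DMSO.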

[2] = read-out: Glutathione S-transferase M3 (GSTM3), GSTM3 (gene 2947); test: LTEA_HepaRG_GSTM3: Life Technologies and Expression Analysis (LTEA) Assay for Glutathione S-transferase M3 (GSTM3) using HepaRG (AID 2283501)
Method in brief: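 Expression of GSTM3 is determined by qRT-PCR in human liver HepaRG cells treated 48 h with an 8-point half-log range from 100 uM in 0.5% DMSO.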

[3] = read-out: Heat shock 70 kDa protein 1 (HSPA1A), gene 3303; test: LTEA_HepaRG_HSPA1A: Life Technologies and Expression Analysis (LTEA) Assay for Heat shock 70 kDa protein 1 (HSPA1A) using HepaRG (AID 2283502)
Method in brief: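 Human HepaRG cells in serum-free induction medium were exposed in duplicate for 48 h to 8 half-log concentrations, highest 100 uM, in 0.5% DMSO. HSPA1A mRNA read by TaqMan qRT-PCR, normalized to ACTB, GAPDH, POLR2A, fitted bidirectionally against DMSO.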

[4] = read-out: 3-Hydroxy-3-Methylglutaryl-CoA Synthase 2 (HMGCS2), HMGCS2 (gene 3158); test: LTEA_HepaRG_HMGCS2: Life Technologies and Expression Analysis (LTEA) Assay for 3-Hydroxy-3-Methylglutaryl-CoA Synthase 2 (HMGCS2) using HepaRG (AID 2283504)
Method in brief: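 This steatosis marker was read as HMGCS2 mRNA change in HepaRG cells treated 48 h with up to 100 uM chemical. Normalisation used housekeeping genes; activity in either direction was fitted relative to 0.5% DMSO vehicle.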

HGF (gene 3082) = test: LTEA_HepaRG_HGF: Life Technologies and Expression Analysis (LTEA) Assay for Hepatocyte Growth Facto (HGF) using HepaRG (AID 2283505)
Method in brief: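 Using HepaRG monolayers kept in 0.5% DMSO, chemicals were tested in duplicate over eight half-log concentrations from 100 uM for 48 h. Endpoint: HGF mRNA change relative to DMSO, normalized to ACTB/GAPDH/POLR2A.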

[5] = read-out: Insulin Like Growth Factor 1 (IGF1), IGF1 (gene 3479); test: LTEA_HepaRG_IGF1: Life Technologies and Expression Analysis (LTEA) Assay for Insulin Like Growth Factor 1 (IGF1) using HepaRG (AID 2283506)
Method in brief: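 Differentiated HepaRG cells in serum-free induction medium, exposed 48 h in duplicate to 8 half-log concentrations up to 100 uM in 0.5% DMSO. IGF1 mRNA by Fluidigm qRT-PCR, normalised to ACTB, GAPDH and POLR2A.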

[6] = read-out: Intercellular Adhesion Molecule 1 (ICAM1), ICAM1 (gene 3383); test: LTEA_HepaRG_ICAM1: Life Technologies and Expression Analysis (LTEA) Assay for Intercellular Adhesion Molecule 1 (ICAM1) using HepaRG (AID 2283507)
Method in brief: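 Using the human liver line HepaRG, compounds are tested in duplicate over 48 h at concentrations up to 100 uM. Expression is determined by TaqMan qRT-PCR, normalized to endogenous controls, and analysed relative to 0.5% DMSO vehicle.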

[7] = read-out: Insulin-like growth factor-binding protein 1 (IGFBP1), IGFBP1 (gene 3484); test: LTEA_HepaRG_IGFBP1: Life Technologies and Expression Analysis (LTEA) Assay for Insulin-like growth factor-binding protein 1 (IGFBP1) using HepaRG (AID 2283508)
Method in brief: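 HepaRG, 48 h, 8 conc. (max 100 uM, half-log), duplicates, 0.5% DMSO. Readout: TaqMan qRT-PCR, ACTB/GAPDH/POLR2A normalisation. Fit: bidirectional vs DMSO.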

[8] = read-out: Interleukin 6 (IL6), IL6 (gene 3569); test: LTEA_HepaRG_IL6: Life Technologies and Expression Analysis (LTEA) Assay for Interleukin 6 (IL6) using HepaRG (AID 2283509)
Method in brief: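 Differentiated human HepaRG cells, plated 48 h then switched to serum-free induction medium, were exposed in duplicate for 48 h to eight half-log concentrations up to 100 uM in 0.5% DMSO. IL6 mRNA measured by qRT-PCR, normalized to ACTB/GAPDH/POLR2A.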

[9] = read-out: Interleukin 6 Receptor (IL6R), IL6R (gene 3570); test: LTEA_HepaRG_IL6R: Life Technologies and Expression Analysis (LTEA) Assay for Interleukin 6 Receptor (IL6R) using HepaRG (AID 2283510)
Method in brief: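 Differentiated HepaRG cells, plated 48 h, then exposed in duplicate for 48 h in serum-free induction medium to 8 half-log concentrations (top 100 uM, 0.5% DMSO). IL6R mRNA measured by TaqMan qRT-PCR, normalized to ACTB/GAPDH/POLR2A; bidirectional fit vs DMSO.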

[10] = read-out: Potassium channel subfamily K member 1 (KCNK1), KCNK1 (gene 3775); test: LTEA_HepaRG_KCNK1: Life Technologies and Expression Analysis (LTEA) Assay for Potassium channel subfamily K member 1 (KCNK1) using HepaRG (AID 2283511)
Method in brief: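 Differentiated human HepaRG cells in serum-free induction medium were exposed in duplicate for 48 h to 8 half-log concentrations up to 100 uM in 0.5% DMSO. KCNK1 mRNA was measured by TaqMan qRT-PCR, normalized to ACTB, GAPDH and POLR2A, and fitted bidirectionally versus DMSO.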

[11] = read-out: Keratin 19 (KRT19), KRT19 (gene 3880); test: LTEA_HepaRG_KRT19: Life Technologies and Expression Analysis (LTEA) Assay for Keratin 19 (KRT19) using HepaRG (AID 2283512)
Method in brief: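 Readout is qRT-PCR of KRT19 mRNA, normalized to ACTB, GAPDH and POLR2A, from HepaRG cells treated 48 h with eight-point half-log dilutions topping at 100 uM. Activity in either direction is scored relative to 0.5% DMSO vehicle.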

[12] = read-out: JUN Transcription Factor, JUN (gene 3725); test: LTEA_HepaRG_JUN: Life Technologies and Expression Analysis (LTEA) Assay for JUN Transcription Factor using HepaRG (AID 2283513)
Method in brief: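 HepaRG cells, 48 h post-plating, exposed 48 h in serum-free induction medium to 8-point half-log series (top 100 uM, 0.5% DMSO), duplicate; mRNA by qRT-PCR (TaqMan, Fluidigm), normalized to ACTB/GAPDH/POLR2A; bidirectional fit vs DMSO.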

[13] = read-out: Lipase C (LIPC), LIPC (gene 3990); test: LTEA_HepaRG_LIPC: Life Technologies and Expression Analysis (LTEA) Assay for Lipase C (LIPC) using HepaRG (AID 2283514)
Method in brief: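 Differentiated human HepaRG cells in serum-free induction medium were exposed in duplicate for 48 h to eight concentrations (top 100 uM, half-log steps, 0.5% DMSO). LIPC mRNA was quantified by TaqMan qRT-PCR, normalized to ACTB, GAPDH and POLR2A, with bidirectional fitting versus DMSO.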

[14] = read-out: Lipoprotein lipase (LPL), LPL (gene 4023); test: LTEA_HepaRG_LPL: Life Technologies and Expression Analysis (LTEA) Assay for Lipoprotein lipase (LPL) using HepaRG (AID 2283515)
Method in brief: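 Differentiated human HepaRG cells in serum-free induction medium were exposed in duplicate for 48 h to eight half-log concentrations (top 100 uM) in 0.5% DMSO. LPL mRNA was quantified by TaqMan qRT-PCR, normalized to ACTB, GAPDH and POLR2A.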

[15] = read-out: MicroRNA 122 (MIR122), gene 406906; test: LTEA_HepaRG_MIR122: Life Technologies and Expression Analysis (LTEA) Assay for MicroRNA 122 (MIR122) using HepaRG (AID 2283516); further: the transcript read is the microRNA miR-122
Method in brief: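 Differentiated human HepaRG cells in serum-free induction medium exposed 48 h to 8 half-log concentrations from 100 uM in 0.5% DMSO, duplicate. MIR122 quantified by Fluidigm TaqMan qRT-PCR, normalised to ACTB, GAPDH, POLR2A; fold change fitted bidirectionally versus DMSO.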

[16] = read-out: matrix metalloproteinase-10 (MMP10), MMP10 (gene 4319); test: LTEA_HepaRG_MMP10: Life Technologies and Expression Analysis (LTEA) Assay for matrix metalloproteinase-10 (MMP10) using HepaRG (AID 2283517)
Method in brief: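 HepaRG, collagen I, ~100,000 cells/well; serum-free induction medium; 48 h exposure, duplicate, 8-pt half-log to 100 uM, 0.5% DMSO. Readout: TaqMan qRT-PCR, normalized to ACTB/GAPDH/POLR2A; bidirectional fit vs DMSO.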

MYC, MYC (gene 4609) = test: LTEA_HepaRG_MYC: Life Technologies and Expression Analysis (LTEA) Assay for MYC using HepaRG (AID 2283518)
Method in brief: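 Expression changes were scored by TaqMan qRT-PCR with ACTB, GAPDH and POLR2A normalization. Cultures in serum-free induction medium received duplicate 8-point concentration series, highest 100 uM, for 48 h; DMSO (0.5%) served as baseline.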

[17] = read-out: matrix metalloproteinase-3 (MMP3), MMP3 (gene 4314); test: LTEA_HepaRG_MMP3: Life Technologies and Expression Analysis (LTEA) Assay for matrix metalloproteinase-3 (MMP3) using HepaRG (AID 2283519)
Method in brief: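 Differentiated human HepaRG cells, plated 48 h on collagen I, were exposed in duplicate for 48 h in serum-free induction medium to eight half-log concentrations up to 100 uM in 0.5% DMSO. MMP3 mRNA was quantified by TaqMan qRT-PCR, normalised to ACTB, GAPDH and POLR2A.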

[18] = read-out: Paternally Expressed 10 (PEG10), PEG10 (gene 23089); test: LTEA_HepaRG_PEG10: Life Technologies and Expression Analysis (LTEA) Assay for Paternally Expressed 10 (PEG10) using HepaRG (AID 2283520)
Method in brief: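 Differentiated HepaRG cells exposed 48 h in serum-free induction medium to eight half-log concentrations topping at 100 uM, 0.5% DMSO, in duplicate. PEG10 mRNA quantified by TaqMan qRT-PCR, normalized to ACTB, GAPDH and POLR2A; bidirectional fit versus DMSO.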

Measured: outcome

O=C(CCl)c1ccccc1
inactive: all assays above

O=[N+]([O-])c1ccc(Cl)cc1
inactive: all assays above

N#CCCCCC#N
inactive: all assays above
